In all, about 5,500 compounds went through this assay and about 2,000 (36%) were called active. Inconclusive results (about 18%) are left out. Rule as the data show it: active = normalized growth mostly below about 0.91 (no sharp cut-off); inconclusive = no clear call, values can overlap the other calls; inactive = mostly above about 0.92. The list shows a part of the results.
Assay: chemical genetic growth profiling, strain panel (AID 1159580);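 also: tested at 20 µM; growth read once vehicle control cultures reached saturation at 30 °C; 1 = growth at the plate median or of vehicle wells; lower values mean less growth of the strain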
Conditions: S. cerevisiae deletion strains, growth OD

Measured: normalized growth

NCC1CCCCC1CC(=O)O (centres undefined)
inactive: locus YAL021C, strain ccr4, active compounds read low 1.01 | locus YAL026C, strain drs2, active compounds read low 1.02 | locus YAL030W, strain snc1, active compounds read low 1.03 | locus YBL061C, strain skt5, active compounds read low 1.04 | locus YBR009C, strain hhf1, active compounds read low 0.988 | locus YBR023C, strain chs3, active compounds read low 1.02 | locus YBR171W, strain sec66, active compounds read low 1.03 | locus YBR231C, strain swc5, active compounds read low 1.01 | locus YBR279W, strain paf1, active compounds read low 1.03 | locus YCL011C, strain gbp2, active compounds read low 1.02 | locus YCL016C, strain dcc1, active compounds read low 1 | locus YCL061C, strain MRC1, active compounds read low 1.04 | locus YCL069W, strain vba3, active compounds read low 1.02 | locus YCR088W, strain abp1, active compounds read low 1.04 | locus YDL005C, strain med2, active compounds read low 1.02 | locus YDL040C, strain nat1, active compounds read low 1.02 | locus YDR001C, strain nth1, active compounds read low 1.02 | locus YDR069C, strain doa4, active compounds read low 1.05 | locus YDR137W, strain rgp1, active compounds read low 1.03 | locus YDR159W, strain sac3, active compounds read low 0.98 | locus YDR195W, strain ref2 0.989 | locus YDR297W, strain sur2, active compounds read low 1.05 | locus YDR334W, strain swr1, active compounds read low 1.02 | locus YDR335W, strain msn5, active compounds read low 1.03 | locus YDR392W, strain spt3, active compounds read low 0.95 | locus YEL003W, strain gim4, active compounds read low 1.03 | locus YEL037C, strain rad23, active compounds read low 1.02 | locus YEL061C, strain CIN8 (second series), active compounds read low 1.02 | locus YER015W, strain faa2, active compounds read low 1.03 | locus YER016W, strain bim1, active compounds read low 1 | locus YER111C, strain swi4, active compounds read low 1.01 | locus YER155C, strain BEM2 (second series), active compounds read low 1.07 | locus YFR010W, strain ubp6, active compounds read low 1.02 | locus YGL167C, strain pmr1, active compounds read low 1.03 | locus YGL173C, strain kem1, active compounds read low 1.04 | locus YGL227W, strain vid30, active compounds read low 1.03 | locus YGL240W, strain doc1, active compounds read low 1.04 | locus YGL253W, strain hxk2, active compounds read low 1.03 | locus YHR013C, strain ard1, active compounds read low 1.02 | locus YHR027C, strain rpn1, active compounds read low 1.01 | locus YHR030C, strain SLT2, active compounds read low 0.999 | locus YHR079C, strain IRE1, active compounds read low 0.997 | locus YHR142W, strain chs7, active compounds read low 1.03 | locus YJL092W, strain hpr5, active compounds read low 1.03 | locus YJL095W, strain BCK1 (second series), active compounds read low 1.02 | locus YJL095W, strain BCK1, active compounds read low 0.988 | locus YJL115W, strain asf1, active compounds read low 1.03 | locus YJL129C, strain trk1, active compounds read low 1.04 | locus YJL154C, strain vps35, active compounds read low 1.01 | locus YJL164C, strain tpk1, active compounds read low 1.01 | locus YJL166W, strain qcr8, active compounds read low 1.05 | locus YJR066W, strain TOR1, active compounds read low 0.941 | locus YKL160W, strain elf1, active compounds read low 1.04 | locus YKR026C, strain gcn3, active compounds read low 1.02 | locus YKR091W, strain srl3, active compounds read low 1.02 | locus YLL001W, strain dnm1, active compounds read low 1.04 | locus YLL026W, active compounds read low 1.01 | locus YLL041C, strain sdh2, active compounds read low 1.02 | locus YLR027C, strain aat2, active compounds read low 1.04 | locus YLR113W, strain HOG1, active compounds read low 0.959 | locus YLR221C, strain rsa3, active compounds read low 1 | locus YLR258W, strain gsy2, active compounds read low 1.02 | locus YLR262C, strain YPT6 (second series), active compounds read low 1.04 | locus YLR320W, strain mms22, active compounds read low 1 | locus YLR342W, strain FKS1, active compounds read low 1.04 | locus YLR357W, strain rsc2, active compounds read low 1.04 | locus YLR370C, strain arc18, active compounds read low 1.03 | locus YLR384C, strain iki3, active compounds read low 1.02 | locus YML120C, strain ndi1, active compounds read low 1.03 | locus YMR058W, strain fet3, active compounds read low 1.04 | locus YMR125W, strain sto1, active compounds read low 0.985 | locus YMR129W, active compounds read low 1.02 | locus YMR205C, strain PFK2, active compounds read low 1.04 | locus YMR231W, strain pep5, active compounds read low 1.02 | locus YNL071W, strain lat1, active compounds read low 1.01 | locus YNL183C, strain NPR1, active compounds read low 0.912 | locus YNL209W, strain ssb2, active compounds read low 1.03 | locus YNL248C, strain rpa49, active compounds read low 1.01 | locus YNL322C, strain KRE1 (second series), active compounds read low 1.02 | locus YNR049C, strain mso1, active compounds read low 1.02 | locus YOR001W, strain rrp6, active compounds read low 1.04 | locus YOR070C, strain gyp1, active compounds read low 1.02 | locus YOR080W, strain dia2, active compounds read low 1.04 | locus YOR083W, strain WHI5, active compounds read low 1.01 | locus YOR106W, strain vam3, active compounds read low 1.06 | locus YOR231W, strain MKK1, active compounds read low 0.992 | locus YOR265W, strain rbl2, active compounds read low 1.03 | locus YOR270C, strain vph1, active compounds read low 1.04 | locus YOR290C, strain snf2, active compounds read low 1 | locus YPL051W, strain arl3, active compounds read low 1.03 | locus YPL078C, strain atp4, active compounds read low 1.05 | locus YPL106C, strain sse1, active compounds read low 1 | locus YPL240C, strain hsp82, active compounds read low 1.02 | locus YPL256C, strain CLN2, active compounds read low 0.961
